Test results taken from PubChem BioAssay AID1076 (NMMLSC, 2008).
Calls of active or inactive are those of the source.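 Rule for the calls: active = cell event count below 40, meaning activity score above 60 where score is 100 minus count; inactive = the rest.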

Assay: cytotoxicity in LNCaP prostate cells – cell-based, cell event count, single point, cytotoxicity control for prostate differentiation activator project, confirmation (AID 1076);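 note: counts scatter-gated live cells after medium removal discards detached dead cells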
Conditions: LNCaP cell loss, flow cytometry event count, 4 d, stronger effect = lower value

| Structure (SMILES) | cell event count (at 100 µM) | cell event count (event count, at 10 µM) |
| --- | --- | --- |
| CCCc1cc(-c2n[nH]c(C)c2-c2ccc(C(=O)OCC)o2)c(O)cc1O | 7 (active) | 71 |
| Cc1oc(-c2ccc(Cl)cc2)nc1CN1CCCC(C(=O)NCc2ccco2)C1 (centres undefined) | 27 (inactive) | 248 |
| Cc1nc2ncnn2c(C)c1CCC(=O)NCCCN1CCN(c2cccc(Cl)c2)CC1 | 95 (inactive) | 148 |
| Cc1ccc2[nH]c(=O)c3cc(C(=O)N(C)Cc4ccco4)sc3c2c1 | 72 (inactive) | 456 |
| COc1ccccc1N1CCN(C(=O)CCn2c(=O)[nH]c3ccsc3c2=O)CC1 | 206 (inactive) | 224 |
| CCOc1ccccc1NC(=O)CCC(=O)O | 239 (inactive) | 200 |
| Cc1ccc(-c2noc(CCC(=O)NC3CCN(Cc4ccccc4)CC3)n2)cc1 | 9 (active) | 77.5 |
